According to the supplement of paper PMC9023506:
Structures can show the parent of a compound that is named as a salt.

tested on: Danio rerio larvae (5 dpf); assay: optomotor response to blue moving lines, difference vs DMSO (percentage points (treated minus DMSO)); higher = more of the behaviour than the DMSO vehicle control; details: 10 µM; exposure time: 3 h pre-incubation + 3 h imaging
Outline: (§1)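 Library drugs were diluted 1000× from DMSO stocks into egg water to reach 10 µM and applied to 5-dpf wild-type zebrafish larvae in 96-well ProxiPlates, 48 larvae per drug. The larvae stayed exposed for 3 h before imaging and for the 3 h of imaging at 28.5 °C. Behaviour scores, given in percentage points, are the treated mean minus the vehicle mean for movement and upper-half location.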

SMILES	optomotor response to blue moving lines
CCOC(=O)c1ncn2c1CN(C)C(=O)c1cc(F)ccc1-2 [Flumazenil]	11.4
CC(C)(C#N)c1cc(Cn2cncn2)cc(C(C)(C)C#N)c1 [Anastrozole]	-5.16
Nc1nc(F)nc2c1ncn2[C@@H]1O[C@H](CO)[C@@H](O)[C@@H]1O [Fludarabine]	-12
OCCOCCN1CCN(C2=Nc3ccccc3Sc3ccccc32)CC1 [Quetiapine hemifumarate]	19.9
COC(c1ccccc1)(c1ccccc1)[C@H](Oc1nc(C)cc(C)n1)C(=O)O [Ambrisentan]	-7.26
CCC(C)(C)C(=O)O[C@H]1C[C@@H](C)C=C2C=C[C@H](C)[C@H](CC[C@@H]3C[C@@H](O)CC(=O)O3)[C@H]21 [Simvastatin]	-4.79
Cc1ccsc1C(=CCCN1CCC[C@@H](C(=O)O)C1)c1sccc1C [Tiagabine hydrochloride]	24.1
CC(=O)Nc1ccc(O)cc1 [Acetaminophen]	5.11
N[C@@H]1[C@H]2CN(c3nc4c(cc3F)c(=O)c(C(=O)O)cn4-c3ccc(F)cc3F)C[C@@H]12 [Trovafloxacin mesylate]	14.1
CC/C(=C(\c1ccccc1)c1ccc(OCCN(C)C)cc1)c1ccccc1 [Tamoxifen citrate]	-14.3

tested on: Danio rerio larvae (5 dpf); assay: optomotor response to green moving lines, difference vs DMSO (percentage points (treated minus DMSO)); higher = more of the behaviour than the DMSO vehicle control; details: 10 µM; exposure time: 3 h pre-incubation + 3 h imaging
Outline: as §1

SMILES	optomotor response to green moving lines
CC(C)(C#N)c1cc(Cn2cncn2)cc(C(C)(C)C#N)c1 [Anastrozole]	-2.71
Nc1nc(F)nc2c1ncn2[C@@H]1O[C@H](CO)[C@@H](O)[C@@H]1O [Fludarabine]	1.3
COC(c1ccccc1)(c1ccccc1)[C@H](Oc1nc(C)cc(C)n1)C(=O)O [Ambrisentan]	-4.71
COc1c(C)c2c(c(O)c1C/C=C(\C)CCC(=O)OCCN1CCOCC1)C(=O)OC2 [Mycophenolate mofetil]	4.99
C[C@@H]1C[C@H]2[C@@H]3CCC4=CC(=O)C=C[C@]4(C)[C@@]3(F)[C@@H](O)C[C@]2(C)[C@@]1(O)C(=O)CO [Dexamethasone]	1.46
CCOC(=O)C1=C(C)NC(C)=C(C(=O)OC)C1c1cccc(Cl)c1Cl (stereo not given) [Felodipine]	-6.01
CN1CC2c3ccccc3Oc3ccc(Cl)cc3C2C1 (stereo not given) [Asenapine maleate]	-9.85
COc1cc([C@@H]2c3cc4c(cc3[C@@H](O[C@@H]3O[C@@H]5CO[C@@H](C)O[C@H]5[C@H](O)[C@H]3O)[C@H]3COC(=O)[C@H]23)OCO4)cc(OC)c1O [Etoposide]	-0.812
Nc1nc(Cl)nc2c1ncn2[C@@H]1O[C@H](CO)[C@@H](O)[C@@H]1F [Clofarabine]	7.3
CCC(C)(C)C(=O)O[C@H]1C[C@@H](C)C=C2C=C[C@H](C)[C@H](CC[C@@H]3C[C@@H](O)CC(=O)O3)[C@H]21 [Simvastatin]	4.17
Cc1ccsc1C(=CCCN1CCC[C@@H](C(=O)O)C1)c1sccc1C [Tiagabine hydrochloride]	8.59
CC(=O)Nc1ccc(O)cc1 [Acetaminophen]	8.32
N[C@@H]1[C@H]2CN(c3nc4c(cc3F)c(=O)c(C(=O)O)cn4-c3ccc(F)cc3F)C[C@@H]12 [Trovafloxacin mesylate]	-4.23
Cc1cc(C2CCCCC2)n(O)c(=O)c1 [Ciclopirox]	-5.97
CN1CCC[C@@H]1Cc1c[nH]c2ccc(CCS(=O)(=O)c3ccccc3)cc12 [Eletriptan hydrobromide]	6.81
CC/C(=C(\c1ccccc1)c1ccc(OCCN(C)C)cc1)c1ccccc1 [Tamoxifen citrate]	-10

tested on: Danio rerio larvae (5 dpf); assay: startle response to 20-s acoustic pulses, difference vs DMSO (percentage points (treated minus DMSO)); higher = more of the behaviour than the DMSO vehicle control; details: 10 µM; exposure time: 3 h pre-incubation + 3 h imaging
Outline: as §1

SMILES	startle response to 20-s acoustic pulses
CCOC(=O)[C@H](CCc1ccccc1)N[C@H]1CCc2ccccc2N(CC(=O)O)C1=O [Benazepril hydrochloride]	-1.74
CCc1c2c(nc3ccc(OC(=O)N4CCC(N5CCCCC5)CC4)cc13)-c1cc3c(c(=O)n1C2)COC(=O)[C@]3(O)CC	1.92
CCOC(=O)N1CCC(=C2c3ccc(Cl)cc3CCc3cccnc32)CC1 [Loratidine]	14.8
O=C(c1ccc(OCCN2CCCCC2)cc1)c1c(-c2ccc(O)cc2)sc2cc(O)ccc12 [Raloxifene hydrochloride]	1.88
CCOc1nc2cccc(C(=O)O)c2n1Cc1ccc(-c2ccccc2-c2nnn[nH]2)cc1 [Candesartan]	10.6
COc1cc([C@@H]2c3cc4c(cc3[C@@H](O[C@@H]3O[C@@H]5CO[C@@H](C)O[C@H]5[C@H](O)[C@H]3O)[C@H]3COC(=O)[C@H]23)OCO4)cc(OC)c1O [Etoposide]	-1.98
COc1cc2nccc(Oc3ccc(NC(=O)C4(C(=O)Nc5ccc(F)cc5)CC4)cc3)c2cc1OC	-5.31
Cc1ccc(N(CC2=NCCN2)c2cccc(O)c2)cc1 [Phentolamine Mesylate]	-1.56

tested on: Danio rerio larvae (5 dpf); assay: optomotor response to fast red moving lines, difference vs DMSO (percentage points (treated minus DMSO)); higher = more of the behaviour than the DMSO vehicle control; details: 10 µM; exposure time: 3 h pre-incubation + 3 h imaging
Outline: as §1

SMILES	optomotor response
Nc1nc(F)nc2c1ncn2[C@@H]1O[C@H](CO)[C@@H](O)[C@@H]1O [Fludarabine]	-4.77
CCc1c2c(nc3ccc(OC(=O)N4CCC(N5CCCCC5)CC4)cc13)-c1cc3c(c(=O)n1C2)COC(=O)[C@]3(O)CC	0.47
C[C@@H]1C[C@H]2[C@@H]3CCC4=CC(=O)C=C[C@]4(C)[C@@]3(F)[C@@H](O)C[C@]2(C)[C@@]1(O)C(=O)CO [Dexamethasone]	0.576
O=C(c1ccc(OCCN2CCCCC2)cc1)c1c(-c2ccc(O)cc2)sc2cc(O)ccc12 [Raloxifene hydrochloride]	-14.5
CCOc1nc2cccc(C(=O)O)c2n1Cc1ccc(-c2ccccc2-c2nnn[nH]2)cc1 [Candesartan]	1.2
CN1CC2c3ccccc3Oc3ccc(Cl)cc3C2C1 (stereo not given) [Asenapine maleate]	-11.9
COc1cc2nccc(Oc3ccc(NC(=O)C4(C(=O)Nc5ccc(F)cc5)CC4)cc3)c2cc1OC	-16.9
CC(=O)Oc1ccccc1C(=O)O [Aspirin]	-7.85
COc1ccc(C[C@@H](C)NC[C@H](O)c2ccc(O)c(NC=O)c2)cc1 [Arformoterol tartrate]	-17.7
CN1CCC[C@@H]1Cc1c[nH]c2ccc(CCS(=O)(=O)c3ccccc3)cc12 [Eletriptan hydrobromide]	-9.58
CC/C(=C(\c1ccccc1)c1ccc(OCCN(C)C)cc1)c1ccccc1 [Tamoxifen citrate]	-8.84
